Assay results as given in PubChem BioAssay AID1159580 (chemical genetic matrix, 2015).
The campaign covered roughly 5,500 compounds. About 2,000 (36%) were called active. Not shown: some 18% with an inconclusive outcome. No stated cut-off is given here; in the data, active means normalized growth mostly below about 0.91 (no sharp cut-off); inconclusive means no clear call, values can overlap the other calls; inactive means mostly above about 0.92. The list shows a part of the results.

Assay: chemical genetic growth profiling, strain panel (AID 1159580);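 further: tested at 20 µM; growth read once vehicle control cultures reached saturation at 30 °C; 1 = growth at the plate median or of vehicle wells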
Conditions: S. cerevisiae deletion strains, growth OD

Measured: normalized growth

O=C(O)/C=C/c1cnc[nH]1
inactive: locus YAL040C, strain CLN3, stronger effect = lower value 1.01 | locus YCL061C, strain MRC1 (second series), stronger effect = lower value 1.01 | locus YDR150W, strain NUM1, stronger effect = lower value 1.02 | locus YDR363W, strain ESC2, stronger effect = lower value 1.03 | locus YER002W, strain NOP16, stronger effect = lower value 1 | locus YJR075W, strain HOC1, stronger effect = lower value 1.02 | locus YMR263W, strain SAP30, stronger effect = lower value 1.01 | locus YMR307W, strain GAS1, stronger effect = lower value 1.01 | locus YNL128W, strain TEP1, stronger effect = lower value 1.01 | locus YNL153C, strain GIM3, stronger effect = lower value 1.03 | locus YNL175C, strain NOP13, stronger effect = lower value 0.997 | locus YNL197C, strain WHI3, stronger effect = lower value 0.994 | locus YNL224C, strain SQS1, stronger effect = lower value 0.984 | locus YNL322C, strain KRE1, stronger effect = lower value 1.03 | locus YOR083W, strain WHI5 (second series), stronger effect = lower value 1.01 | locus YPL241C, strain CIN2, stronger effect = lower value 1.01
